Inconclusive results are not listed. The source made the active and inactive calls. Rule for the calls, unless noted: active = hit-call score of the fitted dose curve at least 0.9, where 1 is the maximum; inactive = score below 0.9.
Experiments:
[1] = BSK_LPS_PGE2: BioMAP Diversity Plus: LPS Assay for Prostaglandin E2 (PGE2) Biomarker Activity (AID 2283082); conditions: primary human HUVEC with PBMC; actives raise or lower the signal;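 for AC50: secreted prostaglandin E2 measured by ELISA in LPS-stimulated co-culture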
Summary of the method: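 ELISA read-out of PGE2 from human umbilical vein endothelial cells co-cultured with peripheral blood mononuclear cells under LPS, 24 h post-dose. Gain or loss of signal scored relative to DMSO baseline.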

[2] = read-out: Macrophage colony-stimulating factor (MCSF), CSF1 (gene 1435); assay: BSK_LPS_MCSF: BioMAP Diversity Plus: LPS Assay for Macrophage colony-stimulating factor (MCSF) Biomarker Activity (AID 2283083); conditions: primary human HUVEC with PBMC; actives raise or lower the signal
Summary of the method: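 Bidirectional fit versus DMSO of ELISA-measured M-CSF in co-cultured human umbilical vein endothelial cells and PBMC, sampled 24 h after dosing.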

[3] = read-out: Tissue Factor, F3 (gene 2152); assay: BSK_LPS_TissueFactor: BioMAP Diversity Plus: LPS Assay for Tissue Factor Biomarker Activity (AID 2283084); conditions: primary human HUVEC with PBMC; actives raise or lower the signal
Summary of the method: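 Read-out: CD142 ELISA, 24 h. System: LPS-driven human endothelial/PBMC co-culture. Analysis: up- or down-signal fitted against DMSO.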

[4] = read-out: Tumor necrosis factor (Homo sapiens) (UniProt P01375); assay: BSK_LPS_TNFa: BioMAP Diversity Plus: LPS Assay for Tumour Necrosis Factor alpha (TNFa) Biomarker Activity (AID 2283085); conditions: primary human HUVEC with PBMC; actives raise or lower the signal;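 for AC50: TNFa protein level quantified by ELISA in the co-culture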
Summary of the method: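 HUVEC/PBMC co-culture, LPS-stimulated; 24 h post-dose; TNFa by ELISA; gain or loss of signal fitted bidirectionally vs DMSO baseline.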

[5] = read-out: Vascular cell adhesion molecule 1 (VCAM1), VCAM1 (gene 7412); assay: BSK_LPS_VCAM1: BioMAP Diversity Plus: LPS Assay for Vascular cell adhesion molecule 1 (VCAM1) Biomarker Activity (AID 2283086); conditions: primary human HUVEC with PBMC; actives raise or lower the signal
Summary of the method: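 ELISA read-out of VCAM-1 at 24 h post-dosing in an LPS-driven HUVEC/PBMC primary human co-culture; gain or loss of signal fitted bidirectionally against DMSO baseline. Cytotoxicity tracked in parallel cultures by SRB total-protein staining.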

[6] = read-out: CD38, CD38 (gene 952); assay: BSK_SAg_CD38: BioMAP Diversity Plus: SAg Assay for CD38 Biomarker Activity (AID 2283087); conditions: primary human HUVEC with PBMC; actives raise or lower the signal
Summary of the method: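 Measures CD38 on a human endothelial/PBMC co-culture driven by SEB and TSST-1, 24 h after compound exposure, using ELISA with fluorescence detection; DMSO defines baseline for bidirectional curve fitting.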

[7] = read-out: CD40, CD40 (gene 958); assay: BSK_SAg_CD40: BioMAP Diversity Plus: SAg Assay for CD40 Biomarker Activity (AID 2283088); conditions: primary human HUVEC with PBMC; actives raise or lower the signal
Summary of the method: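 Endpoint derived by fitting increases or decreases versus DMSO controls. CD40 is detected by fluorescence ELISA in a human vascular co-culture of endothelium and PBMC at 24 h.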

[8] = read-out: CD69, CD69 (gene 969); assay: BSK_SAg_CD69: BioMAP Diversity Plus: SAg Assay for CD69 Biomarker Activity (AID 2283089); conditions: primary human HUVEC with PBMC; actives raise or lower the signal;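 for AC50: cell surface CD69 protein quantified by ELISA with fluorescence detection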
Summary of the method: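 HUVEC co-cultured with PBMC were dosed with chemical, and CD69 was measured by ELISA with fluorescence read-out 24 h later. Bidirectional curve fitting used DMSO as negative control and activity baseline.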

[9] = read-out: Monocyte Chemoattractant Protein-1 (MCP1), CCL2 (gene 6347); assay: BSK_SAg_MCP1: BioMAP Diversity Plus: SAg Assay for Monocyte Chemoattractant Protein-1 (MCP1) Biomarker Activity (AID 2283090); conditions: primary human HUVEC with PBMC; actives raise or lower the signal
Summary of the method: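 Values derive from bidirectional fitting of ELISA-measured MCP1 against DMSO controls. Readings were taken 24 h after dosing human vascular endothelial cells co-cultured with peripheral blood mononuclear cells under superantigen stimulation.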

[10] = read-out: E-selectin (Homo sapiens) (UniProt P16581); assay: BSK_SAg_Eselectin: BioMAP Diversity Plus: SAg Assay for Eselectin Biomarker Activity (AID 2283091); conditions: primary human HUVEC with PBMC; actives raise or lower the signal
Summary of the method: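 Endpoint values derive from bidirectional fitting relative to DMSO, using ELISA-measured E-selectin in a human vascular co-culture (umbilical vein endothelium plus PBMC) sampled 24 h after dosing.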

[11] = read-out: Monokine induced gamma interferon (MIG), CXCL9 (gene 4283); assay: BSK_SAg_MIG: BioMAP Diversity Plus: SAg Assay for Monokine induced gamma interferon (MIG) Biomarker Activity (AID 2283092); conditions: primary human HUVEC with PBMC; actives raise or lower the signal
Summary of the method: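 HUVEC plus human PBMC co-culture, chemicals dosed and MIG (CXCL9) quantified by ELISA at 24 h. Bidirectional curve fitting against DMSO as negative control and baseline, so both gain and loss of signal count as activity.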

[12] = BSK_SAg_PBMCCytotoxicity: PBMC Cytotoxicity Assessment in the BioMAP Diversity Plus: SAg Assay (AID 2283093); conditions: primary human HUVEC with PBMC;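 note: PBMC viability measured as Alamar Blue reduction fluorescence at 546/580 nm; fitted both ways against DMSO so a hit may be loss or gain of signal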;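 for AC50: PBMC superantigen activated with SEB plus TSST-1 one hour after compound addition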
Summary of the method: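 Alamar Blue reduction (6 h, 546/580 nm) reports PBMC cytotoxicity after 90 h superantigen activation (SEB, TSST-1; 20 ng/mL final each) with 1 h compound pre-treatment. Gain or loss of signal fitted versus DMSO.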

[13] = read-out: Interleukin-8 (IL8), CXCL8 (gene 3576); assay: BSK_SAg_IL8: BioMAP Diversity Plus: SAg Assay for Interleukin-8 (IL8) Biomarker Activity (AID 2283094); conditions: primary human HUVEC with PBMC; actives raise or lower the signal
Summary of the method: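 HUVEC/PBMC co-culture, 24 h post-dose; IL-8 by ELISA. Gain or loss of signal fitted bidirectionally vs DMSO baseline.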

[14] = BSK_SAg_Proliferation: Cell Proliferation Assessment in the BioMAP Diversity Plus: SAg Assay (AID 2283095); conditions: primary human HUVEC with PBMC;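 note: relative cell number as total protein by SRB absorbance in sub-confluent culture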
Summary of the method: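 HUVEC/PBMC co-culture, 96-well. TCA-fixed (10%), 0.1% SRB stain, A560 at 96 h. Protein content used as viability readout; bidirectional fitting vs DMSO control.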

[15] = BSK_SAg_SRB: Viability Assessment in the BioMAP Diversity Plus: SAg Assay (AID 2283096); conditions: primary human HUVEC with PBMC;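 note: cells read one day after compound addition; hits may be either gain or loss of signal compared with DMSO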
Summary of the method: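 This overt-cytotoxicity endpoint quantifies protein in human endothelial/PBMC co-cultures at 24 h using SRB absorbance (560 nm) after trichloroacetic acid fixation. Values reflect signal change from the DMSO negative control, fitted bidirectionally.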

[16] = target: human CYP19A1, CYP19A1 (gene 1588) (UniProt P11511); assay: NVS_ADME_hCYP19A1: NovaScreen (NVS) CYP450-related Enzyme Activity (ADME) Assay for human CYP19A1 (AID 2283098; active = hit-call score of the fitted dose curve at least 0.9, where 1 is the maximum)
Sequence of human CYP19A1, CYP19A1 (gene 1588) (P11511 whole entry, looked up): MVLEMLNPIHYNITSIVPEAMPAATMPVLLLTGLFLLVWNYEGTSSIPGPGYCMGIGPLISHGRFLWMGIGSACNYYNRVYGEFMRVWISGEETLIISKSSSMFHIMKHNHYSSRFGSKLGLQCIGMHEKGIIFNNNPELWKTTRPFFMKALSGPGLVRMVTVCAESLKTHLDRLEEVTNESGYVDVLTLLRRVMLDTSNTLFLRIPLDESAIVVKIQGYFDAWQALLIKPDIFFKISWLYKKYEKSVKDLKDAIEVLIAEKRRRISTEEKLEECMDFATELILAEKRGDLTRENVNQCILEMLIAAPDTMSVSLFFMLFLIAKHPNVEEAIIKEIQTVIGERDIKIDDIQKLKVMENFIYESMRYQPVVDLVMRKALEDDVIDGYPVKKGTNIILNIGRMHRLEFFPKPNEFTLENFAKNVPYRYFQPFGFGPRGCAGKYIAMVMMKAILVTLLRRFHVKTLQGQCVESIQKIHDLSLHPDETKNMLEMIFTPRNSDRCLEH
Summary of the method: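 Compounds were first screened at 10 uM in duplicate against purified enzyme, with a fluorogenic substrate and fluorescence intensity detection after 0.5 h. Inhibition appears as reduced signal against acetonitrile control.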

[17] = target: human CYP2A6, CYP2A6 (gene 1548) (UniProt P11509); assay: NVS_ADME_hCYP2A6: NovaScreen (NVS) CYP450-related Enzyme Activity (ADME) Assay for human CYP2A6 (AID 2283099; active = hit-call score of the fitted dose curve at least 0.9, where 1 is the maximum)
Sequence of human CYP2A6, CYP2A6 (gene 1548) (P11509 whole entry, looked up): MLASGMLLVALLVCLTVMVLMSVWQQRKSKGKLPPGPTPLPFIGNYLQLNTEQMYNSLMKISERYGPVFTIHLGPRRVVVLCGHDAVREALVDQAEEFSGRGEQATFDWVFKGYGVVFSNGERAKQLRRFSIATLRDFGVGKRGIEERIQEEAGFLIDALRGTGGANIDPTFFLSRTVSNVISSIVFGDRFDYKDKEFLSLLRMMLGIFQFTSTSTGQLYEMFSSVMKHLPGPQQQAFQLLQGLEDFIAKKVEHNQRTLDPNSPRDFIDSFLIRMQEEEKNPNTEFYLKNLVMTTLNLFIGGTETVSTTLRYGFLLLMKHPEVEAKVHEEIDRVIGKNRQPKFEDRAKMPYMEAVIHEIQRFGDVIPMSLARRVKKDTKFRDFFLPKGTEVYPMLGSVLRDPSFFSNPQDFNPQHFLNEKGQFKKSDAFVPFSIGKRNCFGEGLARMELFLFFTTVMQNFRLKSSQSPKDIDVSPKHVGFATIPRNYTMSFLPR
Summary of the method: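 Loss of fluorescence signal relative to acetonitrile vehicle reported CYP2A6 inhibition in a cell-free system using insect-cell-derived enzyme. Readings were taken at 0.5 h; top concentration in follow-up dose series was 20 uM.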

Measured: AC50

Sequence of E-selectin (Homo sapiens) (P16581 whole entry, looked up): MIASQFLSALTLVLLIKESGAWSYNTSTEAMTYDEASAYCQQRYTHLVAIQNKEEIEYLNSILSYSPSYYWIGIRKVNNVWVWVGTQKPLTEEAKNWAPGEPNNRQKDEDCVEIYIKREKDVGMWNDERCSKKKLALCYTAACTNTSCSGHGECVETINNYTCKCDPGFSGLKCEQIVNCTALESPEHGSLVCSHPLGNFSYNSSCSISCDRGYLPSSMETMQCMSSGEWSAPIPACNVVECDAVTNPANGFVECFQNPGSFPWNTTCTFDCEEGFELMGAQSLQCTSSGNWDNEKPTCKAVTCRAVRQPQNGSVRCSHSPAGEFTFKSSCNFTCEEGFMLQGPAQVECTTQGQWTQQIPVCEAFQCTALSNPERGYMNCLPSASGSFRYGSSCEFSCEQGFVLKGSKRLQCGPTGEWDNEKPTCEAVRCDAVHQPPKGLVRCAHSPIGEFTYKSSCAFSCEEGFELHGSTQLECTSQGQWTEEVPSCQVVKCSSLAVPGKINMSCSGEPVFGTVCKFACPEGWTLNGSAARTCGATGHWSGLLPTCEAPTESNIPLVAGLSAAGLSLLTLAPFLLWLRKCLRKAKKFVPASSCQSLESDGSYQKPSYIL
Sequence of Tumor necrosis factor (Homo sapiens) (P01375 whole entry, looked up): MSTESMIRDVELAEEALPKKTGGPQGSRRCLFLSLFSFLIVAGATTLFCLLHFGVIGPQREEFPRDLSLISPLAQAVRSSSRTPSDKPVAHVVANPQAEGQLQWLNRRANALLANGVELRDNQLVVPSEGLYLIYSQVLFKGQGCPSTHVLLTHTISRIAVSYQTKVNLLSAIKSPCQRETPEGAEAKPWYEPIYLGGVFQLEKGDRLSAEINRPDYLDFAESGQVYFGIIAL

O=C(O)CCCCC(=O)O
inactive: [1] | [2] | [3] | [4] | [5] | [6] | [7] | [8] | [9] | [10] | [11] | [12] | [13] | [14] | [15]

CCCCCCCCCCCCCCCCCC(=O)O
active: [4] 4.09 µM | [7] 25.8 µM | [12] 26.7 µM | [14] 24.1 µM
inactive: [1] | [2] | [3] | [5] | [6] | [8] | [9] | [10] | [13]

COc1cc(-c2nc(NC(=O)c3cc4cc(C)cc(C)c4n3CC(=O)O)sc2CCC2CCCCC2)c(OC)cc1Cl
active: [1] 3.97 µM | [2] 4.31 µM | [3] 6.36 µM | [4] 10 µM | [5] 5.07 µM | [6] 3.43 µM | [7] 3.21 µM | [8] 3.95 µM | [9] 2.78 µM | [10] 5.48 µM | [11] 4.63 µM | [12] 16.9 µM | [15] 3.85 µM

Nc1nc(N)c2nc(CNc3ccc(C(=O)N[C@@H](CCC(=O)O)C(=O)O)cc3)cnc2n1
active: [14] 3.22 µM
inactive: [1] | [2] | [3] | [4] | [5] | [6] | [7] | [8] | [9] | [10] | [12] | [15]

Nc1ccc(S(=O)(=O)c2ccc(N)cc2)cc1
inactive: [1] | [2] | [3] | [4] | [5] | [6] | [7] | [8] | [9] | [10] | [12] | [14] | [15]

CCCCCCCC=O
inactive: [1] | [2] | [3] | [4] | [5] | [6] | [7] | [8] | [9] | [10] | [11] | [12] | [15]

Cc1nc(-c2ccc3c(c2)CCN(CCC2CCC(NC(=O)/C=C/c4ccc(F)cc4)CC2)CC3)no1 (stereo unspecified)
active: [1] 1.45 µM | [2] 9.3 µM | [5] 9.3 µM | [6] 9.3 µM | [7] 6.43 µM
inactive: [3] | [4] | [8] | [9] | [10] | [11] | [12] | [13] | [14] | [16]

Cc1ccc(C)c(O)c1C
inactive: [2] | [3] | [4] | [5] | [6] | [7] | [8] | [9] | [10] | [12] | [13] | [14] | [15] | [17]
active: [1] 0.795 µM

CC(=O)OC/C=C(\C)CCC=C(C)C
inactive: [1] | [2] | [3] | [4] | [5] | [6] | [7] | [8] | [9] | [10] | [12] | [13] | [14]

CC(CO)OC(C)CO (stereo unspecified) (tested in a mixture with another compound)
inactive: [1] | [2] | [3] | [4] | [5] | [6] | [7] | [8] | [9] | [10] | [12] | [15]

Nc1ccccc1N
inactive: [3] | [4] | [6] | [7] | [8] | [9] | [10] | [11] | [12] | [14]
active: [1] 10.9 µM | [2] 3.97 µM | [5] 11.2 µM

COCCOC[C@H](CC1(C(=O)NC2CCC(C(=O)O)CC2)CCCC1)C(=O)Oc1ccc2c(c1)CCC2 (stereo partly specified)
inactive: [1] | [2] | [3] | [4] | [5] | [6] | [7] | [8] | [9] | [10] | [11] | [12]

Cc1oc(-c2ccccc2)nc1CCOc1cccc2c1ccn2CCC(=O)O
inactive: [2] | [3] | [5] | [6] | [7] | [8] | [9] | [10] | [11] | [12] | [13] | [14] | [15]
active: [1] 5.34 µM | [4] 0.655 µM

CCCCCCC(=O)OCC
inactive: [1] | [2] | [3] | [5] | [6] | [7] | [8] | [9] | [10] | [11] | [12] | [13]

CCCCN(CCCC)CCCC
inactive: [1] | [2] | [3] | [4] | [6] | [7] | [8] | [9] | [10] | [11] | [12] | [15]

OC[C@@H](O)[C@@H](O)[C@H](O)[C@H](O)CO
inactive: [1] | [2] | [3] | [4] | [6] | [7] | [8] | [9] | [10] | [11] | [12]

CCCCOC(=O)CCCCCCCCC(=O)OCCCC
inactive: [1] | [2] | [3] | [4] | [6] | [7] | [8] | [9] | [10] | [11] | [12] | [13] | [14] | [15]

c1cc(-c2ccncc2)ccn1
inactive: [1] | [2] | [3] | [5] | [6] | [7] | [8] | [9] | [10] | [11] | [12] | [14]

— PubChem BioAssay (EPA / NIEHS)
